We go through 36 compounds from PubChem BioAssay AID1259341 (Broad Institute, 2017).

Molecules are shown by their SMILES. Active and inactive are the calls of the source.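 The calls were made as follows: active = activity change under -35% in any replicate well, with more than 20 beads read in that well; inactive = the rest.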

Caspase recruitment domain-containing protein 9 (Homo sapiens) + E3 ubiquitin-protein ligase TRIM62 (Homo sapiens), sequence (Q9BVG3 whole entry, looked up, the tested form may be a part): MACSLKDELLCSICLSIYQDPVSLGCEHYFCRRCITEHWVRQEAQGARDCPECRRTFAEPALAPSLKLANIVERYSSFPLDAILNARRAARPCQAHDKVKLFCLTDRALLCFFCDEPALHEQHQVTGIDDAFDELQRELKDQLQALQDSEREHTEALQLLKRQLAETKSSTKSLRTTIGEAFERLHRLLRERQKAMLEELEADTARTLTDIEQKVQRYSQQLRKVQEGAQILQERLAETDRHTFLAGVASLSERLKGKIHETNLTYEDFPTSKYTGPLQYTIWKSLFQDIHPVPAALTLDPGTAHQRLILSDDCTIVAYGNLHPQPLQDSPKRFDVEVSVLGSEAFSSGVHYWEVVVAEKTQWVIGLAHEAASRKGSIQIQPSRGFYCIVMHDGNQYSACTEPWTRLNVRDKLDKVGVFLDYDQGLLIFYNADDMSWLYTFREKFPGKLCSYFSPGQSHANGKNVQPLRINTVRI
Caspase recruitment domain-containing protein 9 (Homo sapiens) + E3 ubiquitin-protein ligase TRIM62 (Homo sapiens), sequence (Q9H257 whole entry, looked up, the tested form may be a part): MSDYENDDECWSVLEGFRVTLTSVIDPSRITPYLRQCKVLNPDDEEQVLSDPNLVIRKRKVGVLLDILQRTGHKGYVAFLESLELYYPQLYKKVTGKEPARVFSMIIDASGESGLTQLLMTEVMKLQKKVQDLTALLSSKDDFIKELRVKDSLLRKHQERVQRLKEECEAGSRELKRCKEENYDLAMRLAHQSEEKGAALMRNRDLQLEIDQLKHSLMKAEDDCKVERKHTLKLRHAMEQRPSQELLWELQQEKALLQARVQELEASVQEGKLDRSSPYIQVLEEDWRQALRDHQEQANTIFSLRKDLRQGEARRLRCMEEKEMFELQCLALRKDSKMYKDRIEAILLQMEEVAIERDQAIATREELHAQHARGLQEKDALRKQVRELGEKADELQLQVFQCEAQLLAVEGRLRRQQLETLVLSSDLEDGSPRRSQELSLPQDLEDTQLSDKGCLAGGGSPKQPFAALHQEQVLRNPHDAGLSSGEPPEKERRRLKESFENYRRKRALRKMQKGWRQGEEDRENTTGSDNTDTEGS

The assay addresses Caspase recruitment domain-containing protein 9 (Homo sapiens) + E3 ubiquitin-protein ligase TRIM62 (Homo sapiens) (UniProt Q9H257+Q9BVG3). As to the kind of experiment: disruptors of CARD9-TRIM62 binding, primary screen, cell lysate, HEK293FT lysates, Luminex bead ELISA (AID 1259341).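 Also: PE anti-Flag signal of Flag-CARD9 captured by myc-TRIM62 beads.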 The settings on record: PE fluorescence, stronger effect = lower value, concentration not given here.
As for `NC(=O)C1(N2CCCCC2)CCN(c2ccc(NC(=O)c3ccccc3F)cc2C(=O)O)CC1`, the activity change, negative = inhibition was -30% (inactive).

Consider `O=C(CC1Nc2ccccc2OC1=O)Nc1ccc(Cl)cc1` (stereo unspecified), for which the activity change, negative = inhibition is 13.8% (inactive).

With `CC(=O)c1sc2nc(-c3ccco3)ccc2c1N`, the activity change, negative = inhibition is -8.74% (inactive).

Regarding `C(=C\c1ccco1)/c1nc2ccccc2[nH]1`, the activity change, negative = inhibition was -9.75% (inactive).

`O=C(N/N=C/C=C/c1ccco1)c1cncc(Br)c1`: the activity change, negative = inhibition was -8.78% (inactive).

As for `CCN1CCOC(=O)C1CC(=O)Nc1cccc(C)c1` (stereo unspecified), the activity change, negative = inhibition was -1.33% (inactive).

Regarding `CCSCCNC(=O)c1cncc(Br)c1`, the activity change, negative = inhibition is 0.232% (inactive).

On to `Cc1noc(C)c1S(=O)(=O)Nc1ccc2c(c1)C(=O)N([C@H](C)CO)C[C@H](C)[C@@H](CN(C)CC1CCCCC1)OCCCC[C@H](C)O2`, for which the activity change, negative = inhibition was 7.9% (inactive).

In the case of `FC(F)(F)c1cc(Cl)c2nnc(C(F)(F)Cl)n2c1`, the activity change, negative = inhibition was 1.08% (inactive).

For the compound `CN(C)C(CN=C1NS(=O)(=O)c2ccccc21)c1ccco1` (stereo unspecified), the activity change, negative = inhibition is -0.48% (inactive).

`NC(=O)c1ccc(CN2C(=O)C3(CCNCC3)Nc3ccccc32)cc1`: the activity change, negative = inhibition was -4.33% (inactive).

On to `O=c1/c(=C/c2ccco2)sc2nc3ccccc3n12`, for which the activity change, negative = inhibition is 0.484% (inactive).

As to `CCC1c2ccc(C)n2CCN1C(=O)Nc1ccccc1C(=O)OC` (stereo unspecified), the activity change, negative = inhibition is 22.8% (inactive).

For the compound `C=CCNc1ncnc2c1CCN(C(=O)c1ccc(CSC)o1)CC2`, the activity change, negative = inhibition was 2.9% (inactive).

For the compound `CC(=O)c1ccc(NC(=O)c2noc3c2CCC3)cc1`, the activity change, negative = inhibition is -2.31% (inactive).

Consider `Cc1ncnc(N2CCC(c3nccn3Cc3cccnc3)CC2)c1C`, for which the activity change, negative = inhibition is -10.5% (inactive).

With `COc1ccc(NC(=O)c2nc(Nc3ccccc3)c3ccccc3n2)cc1`, the activity change, negative = inhibition was 4.26% (inactive).

Take `CCCOc1ccc(CCC(=O)O)cc1`: the activity change, negative = inhibition is -3.23% (inactive).

On to `O=C1c2ccccc2-c2nc3ccccc3nc21`, for which the activity change, negative = inhibition is -4.55% (inactive).

For the compound `CS(=O)(=O)c1ccc2ccn(O)c2c1`, the activity change, negative = inhibition was -9.61% (inactive).

For `O=[N+]([O-])c1cccc(-c2nnc3ccc4ccccc4n23)c1`, the activity change, negative = inhibition was -7.69% (inactive).

As for `O=C(NC1CC1)c1cc(-c2ccco2)nc2ccccc12`, the activity change, negative = inhibition is -6.41% (inactive).

For `COc1cc(N)c(Cc2nccc3cc(OC)c(OC)cc23)cc1OC`, the activity change, negative = inhibition is 1.93% (inactive).

With `c1ccc(-c2nc(-c3ccco3)n3ccccc23)cc1`, the activity change, negative = inhibition was -5.09% (inactive).

On to `CCOc1ccccc1NC(=O)N1CCCC(c2nccn2CCOC)C1` (stereo unspecified), for which the activity change, negative = inhibition was -5.04% (inactive).

In the case of `O=C(Nc1nnc(-c2ccco2)s1)c1ccccc1`, the activity change, negative = inhibition was 1.07% (inactive).

As to `CCOC(=O)/C=C/S(=O)(=O)c1ccc(NC(C)=O)cc1`, the activity change, negative = inhibition is -8.13% (inactive).

For `O=C(NCCCN1CCOCC1)c1cc(-c2ccco2)nc2ccccc12`, the activity change, negative = inhibition was -23.9% (inactive).

`c1coc(-c2cn3ccc4ccccc4c3n2)c1`: the activity change, negative = inhibition is -1.55% (inactive).

On to `Cn1ncc2c(NNC(=O)c3cc(O)cc(O)c3)ncnc21`, for which the activity change, negative = inhibition was 1.25% (inactive).

For `O=C(O)c1ccccc1/C=N/NC(=O)c1cc(-c2ccco2)nc2ccccc12`, the activity change, negative = inhibition is -9.37% (inactive).

For the compound `Cc1ccc(-c2nnc(-c3nc(Nc4nc5ccccc5s4)c4ccccc4n3)o2)cc1`, the activity change, negative = inhibition was -10.3% (inactive).

Take `C[C@H](CO)N1C[C@H](C)[C@@H](CN(C)C(=O)C2CCCCC2)OCCCC[C@H](C)Oc2ccc(NS(=O)(=O)c3ccc(Cl)cc3)cc2C1=O`: the activity change, negative = inhibition is 8.52% (inactive).

For the compound `Cc1ccc(C(=O)Nc2ccc(N3CCC(C(N)=O)(N4CCCCC4)CC3)c(C(=O)O)c2)cc1`, the activity change, negative = inhibition was -42.4% (inactive).

As to `N#Cc1c(-c2ccco2)cc(-c2cccnc2)nc1N`, the activity change, negative = inhibition is 0.372% (inactive).

As for `COc1c(C(=O)O)csc1Br`, the activity change, negative = inhibition was -20.4% (inactive).
